Among all 330,000 compounds or so, about 4,900 (1.5%) were called active.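 The calls were made as follows: active = inhibition above about 50% at the single test dose (limit read from the data); inactive = the rest.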 This excerpt belongs to a sample that is enriched for actives.
Molecular target: Sentrin-specific protease 7 (Homo sapiens) (UniProt Q9BQF6)
Test: blockers of human SENP7 peptidase activity – biochemical, luminescence, uHTS, primary screen (AID 434973);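 also: plate controls were DMSO with enzyme for no effect and no enzyme buffer wells for full effect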
Details: recombinant SENP7, Z-RLRGG-aminoluciferin luminescence, 40 min; at 5 µM; active compounds read high

Structure (SMILES)	inhibition
COCCn1c(SC(C)C(=O)NC2CC2)nnc1-c1cccc(C)c1 (centres undefined)	1.39% (inactive)
O=C(c1ccc(F)cc1)n1cc(C(=S)N2CCOCC2)c2ccccc21	-1.66% (inactive)
O=c1c2ccccc2ncn1/N=C/c1ccccc1	88.5% (active)
Cn1c(NC(=O)c2ccccc2)nc2ccccc21	77.2% (active)
C/C(=N\NC(=O)CNC(=O)C(c1ccccc1)c1ccccc1)c1ccc(C)cc1	-4.66% (inactive)
COc1cc(S(=O)(=O)N2CCN=C2c2ccccc2)ccc1Cl	-10% (inactive)
COc1cc(SC)ccc1C(=O)NNC(=O)C1COc2ccccc2O1 (centres undefined)	5.69% (inactive)
O=C(Nc1cccc(NC(=O)c2ccccc2[N+](=O)[O-])c1)c1ccccc1Cl	6.18% (inactive)
CCc1cc(=O)oc2cc(OCC(=O)N3CCCc4ccccc43)ccc12	-13.1% (inactive)
CCOc1ccc(N2C(=O)/C(=C/c3ccc(C)o3)N(C)C2=S)cc1	6.54% (inactive)
COc1ccc(/C=N/Nc2ccccc2C(=O)O)cc1	94.3% (active)
CCNc1nc(N)nc(-c2cc(Cl)ccc2OC)n1	3.35% (inactive)
O=C(Nc1cccnc1Cl)c1cc(-c2ccccc2O)on1	52% (active)
COc1ccc(-c2csc(Cc3nc(O)cs3)n2)cc1	23.1% (inactive)
Cc1ccc2nc(/C(C#N)=C\c3ccc(OC(=O)c4cccs4)cc3)[nH]c2c1	-1.03% (inactive)
CCOC(=O)C1=NNC2(c3ccc(Cl)cc3)C(=O)N(c3cc(C)cc(C)c3)C(=O)C12 (centres undefined)	6.05% (inactive)
CCOc1ccc(C(=O)NCC(=O)N2CCCCCCC2)cc1OCC	6.97% (inactive)
O=C(Nc1ccc2c(c1)OCCO2)c1ccoc1	-0.659% (inactive)
Cc1noc(C)c1COc1ccc2ccc(=O)oc2c1	-8.22% (inactive)
COc1ccc(/C=N/OCC(=O)N(Cc2ccccc2)c2ccccc2C(=O)O)cc1	6.96% (inactive)
O=c1c(-c2ccccc2)coc2cc(O)ccc12	66.2% (active)
O=C(COC(=O)C12CC3CC(CC(O)(C3)C1)C2)NC12CC3CC(CC(C3)C1)C2	-5.6% (inactive)
Clc1ccccc1SCc1nc2ccccc2[nH]1	35.5% (inactive)
CS(=O)(=O)Nc1cccc(C2=NN(C(=O)c3cccc(F)c3)C(c3cccs3)C2)c1 (centres undefined)	6.94% (inactive)
CC1CN(/C=C/C(=O)C(F)(F)F)CC(C)O1 (centres undefined)	1.13% (inactive)

Structure (SMILES)	inhibition
CC(C)CN(Cc1c(O)ccc2c(=O)c(-c3ccccc3)coc12)CC(C)C	11.8% (inactive)
Cc1ccc(S(=O)(=O)N2CCN(C(=O)c3ccc(-n4cncn4)c([N+](=O)[O-])c3)CC2)cc1	0.142% (inactive)
O=C(CN1C(=O)c2ccc([N+](=O)[O-])cc2C1=O)Nc1nnc(C2CC2)s1	-1.7% (inactive)
COc1ccc(C(=O)Nc2cccc(NC(=O)c3ccc(OC)cc3OC)n2)c(OC)c1	0.763% (inactive)
CSc1nnc2ccc(-c3ccc(C)cc3)nn12	-16.3% (inactive)
c1ccc(-c2cc(-c3ccccc3)[nH]n2)cc1	54.4% (active)
Clc1ccc(-c2nc3ccccn3c2CN2CCSCC2)cc1	-5.08% (inactive)
CCC(=O)Nc1ccc(C(=O)NNC(=O)c2ccc(Cl)cc2)cc1	-16.2% (inactive)
CCN(CC)S(=O)(=O)c1ccc(C(=O)N2CCN(C3=NS(=O)(=O)c4ccccc43)CC2)cc1	0.565% (inactive)
COc1cc(C(=O)OC2CCOC2=O)c([N+](=O)[O-])cc1OC (centres undefined)	-1.58% (inactive)
CCSc1nnc(NC(=O)c2ccc(C)cc2)s1	52.7% (active)
COc1ccc(SC[C@H](Cc2ccccc2)N2CCN(CCc3ccccc3)CCC2=O)cc1	-3.68% (inactive)
Cc1noc(C)c1S(=O)(=O)N(C)C[C@H]1Oc2ccc(NC(=O)C3CC3)cc2C(=O)N([C@H](C)CO)C[C@@H]1C	-0.149% (inactive)
Cc1nnc2n1N=C(c1ccccc1)CS2	-0.787% (inactive)
O=C1Nc2cc(C(=O)N3CCN(c4ccc(F)cc4)CC3)ccc2NC1CSCc1cccc(F)c1 (centres undefined)	8.91% (inactive)
CN1C(=O)c2cccc3c(N)ccc(c23)C1=O	-3.67% (inactive)
Fc1ccc2nc(N3CCCCC3)sc2c1	85.3% (active)
CN(C)S(=O)(=O)c1cc(NC(=O)CN2C(=O)NC3(CCCc4ccccc43)C2=O)ccc1Cl (centres undefined)	-13.5% (inactive)
CCC(=O)c1ccc(OCC(O)Cn2nc(C)c(C(C)=O)c2C)cc1 (centres undefined)	0.247% (inactive)
CCCc1cc(C(=O)Nc2ccc(Cl)cn2)cs1	76.6% (active)
Cc1csc(SCC(=O)Nc2sccc2C#N)n1	94% (active)
c1c2c(cc3sc(N4CCCCC4)nc13)OCCO2	97.8% (active)
O=C(CC(NCCN1CCOCC1)C(=O)O)Nc1cccc(Cl)c1 (centres undefined)	2.14% (inactive)
C/C(=N\NC(=S)Nc1ccc(C)cc1)c1cc2ccccc2o1	-0.14% (inactive)
O=C(c1ccc(F)cc1)n1c(=S)nc2ccccn21	96.3% (active)

Structure (SMILES)	inhibition
Cc1ccccc1CSc1nnc(CCCCCNC(=O)OC(C)(C)C)o1	8.18% (inactive)
COc1cccc(-c2nnc(SCCOc3ccc4c(C)cc(=O)oc4c3)o2)c1	7.33% (inactive)
CCN(CC)C(=O)Cn1cc(S(=O)(=O)CC(=O)NCc2ccc3c(c2)OCO3)c2ccccc21	-2.79% (inactive)
COc1ccc(-n2nnnc2SCC(=O)c2ccc(OC)c(OC)c2)cc1	3.65% (inactive)
CCOC(=O)CSc1nnc(NC(=O)C2CC(=O)N(c3ccc(F)cc3)C2)s1 (centres undefined)	-6.57% (inactive)
CCOc1ccc(-n2cnnn2)cc1S(=O)(=O)N1CCC(C)CC1C (centres undefined)	7.69% (inactive)
CC1C(=O)N(Cc2ccccc2)c2ccccc2N1C(=O)c1ccccc1 (centres undefined)	-2.81% (inactive)
O=C(c1ccc(=O)oc1)N1CCC(C(O)(c2ccccc2)c2ccccc2)CC1	-5.43% (inactive)
CCC(C)C(N=C1NS(=O)(=O)c2ccccc21)C(=O)N1CCC(C)CC1 (centres undefined)	2.08% (inactive)
Cn1nc(-c2ccccc2)c(CSc2cccc(Cl)c2)c1Cl	2.83% (inactive)
O=C(Nc1nnc(C2CC2)s1)c1ccccn1	57.4% (active)
CC(=O)Oc1ccc(-c2nc3c(C)cccc3c(=O)o2)cc1	-7.63% (inactive)
CC(=O)Nc1ccc(S(=O)(=O)N2CCN(S(=O)(=O)c3cccs3)CC2)cc1	-14% (inactive)
CCOC(=O)c1sc(NC(=O)c2sc(C)nc2C)nc1C	31.9% (inactive)
COc1cccc(C(=O)Nc2ccc(N3CCCC3)cc2)c1	99.4% (active)
N#CCCN(C(=O)COC(=O)c1ccc2c(c1)OCCO2)c1ccccc1	3.84% (inactive)
Nc1ccc2nn(-c3ccc(Cl)cc3)nc2c1	57.3% (active)
COc1cccc(-c2nc3cc(C)ccc3o2)c1	99.9% (active)
COc1ccc(C(=O)OCC(=O)c2cc(C)n(CC3CCCO3)c2C)cc1[N+](=O)[O-] (centres undefined)	-9.42% (inactive)
CSc1cccc(NC(=O)CSc2ccccc2)c1	4.87% (inactive)
COc1ccc2[nH]c(C(=O)Nc3ccccc3Cl)cc2c1	6.38% (inactive)
CCCCCCCCOC1OC(CO)C(O)C(O)C1NC(C)=O (centres undefined)	-1.17% (inactive)
O=C(N/N=C/c1ccc2c(c1)OCO2)C(=O)N1CCCC1	4% (inactive)
CC(=O)Nc1ccc(/C=N/NC(=O)c2cccs2)cc1	67.7% (active)
c1ccc2sc(NN=C3CCCC3)nc2c1	82.2% (active)

Structure (SMILES)	inhibition
Cc1ccnc(N2C(=O)c3ccc([N+](=O)[O-])cc3C2=O)c1	-0.103% (inactive)
O=C(/C=C/c1ccc2c(c1)OCO2)NCc1cn2cc(Cl)ccc2n1	0.536% (inactive)
CCCc1nc2oc3c(OCC)ncnc3c2c2c1COC(C)(C)C2	-3.93% (inactive)
CCCCNc1ccc(C(=O)Nc2cccc(C)n2)cc1[N+](=O)[O-]	-7.17% (inactive)
CSc1ccc(/C=N/NC(=O)c2cccc(Cl)c2)cc1	96% (active)
CC[C@]1(C(=O)OC)[C@H]2C(=O)N(Cc3ccccc3)C(=O)[C@H]2[C@H]2CN=C(SCc3ccc(C#N)cc3)N21	-3.53% (inactive)
CSc1ccc(/C=N\NC(=O)CC(=O)NC(C)C)cc1	4.98% (inactive)
COc1cc(C(=O)NCC2(c3ccccc3)CCCC2)ccc1OC(C)C	11.3% (inactive)
CCN(CC)S(=O)(=O)c1ccc(OC(C)C)c(N)c1	2.51% (inactive)
Cc1c(Br)c([N+](=O)[O-])nn1CC(=O)N1CCN(Cc2ccccc2)CC1	-3.11% (inactive)
CCc1nnc(NC(=O)c2c(O)c3c([nH]c2=O)CCCC3)s1	-5.71% (inactive)
COc1ccc(-c2[nH]nc(-c3ccccc3)c2-c2nc3ccccc3[nH]2)cc1	1.53% (inactive)
Cc1cccc(NC(=O)c2cccnc2Cl)n1	5.58% (inactive)
Cc1ccn2cc(-c3nonc3C)cc2c1	4.32% (inactive)
COc1ccc(/C=C2\SC(=S)N(CC(=O)NNC(=O)c3ccncc3)C2=O)cc1	5.57% (inactive)
CC(NC(=O)Nc1cccc([N+](=O)[O-])c1)c1ccc2c(c1)OCO2 (centres undefined)	3.89% (inactive)
O=C(NCCC(=O)N1O[C@@H]2C=C[C@H]1C2)OCC1c2ccccc2-c2ccccc21	3.86% (inactive)
COc1cccc(Nc2nc(N)c([N+](=O)[O-])c(NCc3ccco3)n2)c1	3.33% (inactive)
O=C(Nc1ccc(F)cc1)c1cc2c(s1)CCCC2	87% (active)
CN(C)c1cccc(C(=O)N2CCC(n3nccc3NC(=O)C3CCOC3)CC2)c1 (centres undefined)	9.95% (inactive)
CCOc1ccc(Oc2nc(C)cc(OC)n2)nn1	-1.32% (inactive)
CCCC1CC(C)(C(=O)Cn2[nH]c(=O)ccc2=O)OC1=O (centres undefined)	-0.683% (inactive)
CCOc1ccc(N/C=C/C(=O)c2cc(OC)c(OC)c(OC)c2)cc1	-14.5% (inactive)
CC(C)(C)NC(=O)c1ccc(Cn2cc(C(F)(F)F)ccc2=O)cc1	-6.25% (inactive)
